# Experimental data published in the supplement of paper PMC6124720.
# A number with no mark means an inactive call.
# Test system: Pseudogymnoascus destructans 20631-21
# Assay: growth activity index (DuctApe, 0 = no growth, 9 = maximal growth) (index 0-9); higher = more fungal growth (less inhibition), active = 0 or less; extreme values may be limits of the assay
# Details: temperature: 13 °C, YPD
# [1] = concentration level (1-4, increasing; Biolog proprietary): 1
# [2] = concentration level (1-4, increasing; Biolog proprietary): 2
# [3] = concentration level (1-4, increasing; Biolog proprietary): 3
# [4] = concentration level (1-4, increasing; Biolog proprietary): 4
# 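Note: biolog Phenotype Microarray plates PM21–25, OD595 followed daily over 11 days, growth curves converted to index, mean of two independent experiments.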
Structure (SMILES),growth activity index [1],growth activity index [2],growth activity index [3],growth activity index [4]
[Cl-].[Cl-].[Zn+2] [Zinc chloride] (Biolog plate: PM21),5.75,6.75,7,6.25
NC[C@H]1O[C@H](O[C@H]2[C@H](O)[C@@H](O[C@H]3O[C@H](CO)[C@@H](O)[C@H](N)[C@H]3O)[C@H](N)C[C@@H]2N)[C@H](O)[C@@H](O)[C@@H]1O [Kanamycin] (Biolog plate: PM25),5,5,5,4.33
NCC(=O)NO [Glycine hydroxamate] (Biolog plate: PM22),5,3.67,2,0 (active)
O=C([O-])CC(O)(CC(=O)[O-])C(=O)[O-].[Na+].[Na+].[Na+] [Citric acid Trisodium Salt] (Biolog plate: PM25),4,4.67,4,5.67
CN(C)[C@@H]1C(O)=C(C(N)=O)C(=O)[C@@]2(O)C(O)=C3C(=O)c4c(O)ccc(Cl)c4[C@@](C)(O)[C@H]3C[C@@H]12 [Chlortetracycline] (Biolog plate: PM24),5.67,4.33,6,7
CSc1ccc2c(c1)N(CCC1CCCCN1C)c1ccccc1S2 (stereo not given) [Thioridazine] (Biolog plate: PM24),3.33,1.33,0 (active),1.33
O=S(O)(O)=S [Sodium Thiosulfate] (Biolog plate: PM23),5,4.33,1.67,0 (active)
O=c1[nH]cc(F)c(=O)[nH]1 [5-Fluorouracil] (Biolog plate: PM25),4.67,5,5.33,6
Nc1[nH]c(=O)ncc1F [5-Fluorocytosine] (Biolog plate: PM25),5,4,4.33,4
[Cl-].[Li+] [Lithium chloride] (Biolog plate: PM22),0 (active),0 (active),0 (active),0 (active)
C=C(CC[C@]12O[C@H](C(=O)O)[C@@](O)(C(=O)O)[C@](C(=O)O)(O1)[C@H](OC(=O)/C=C/[C@@H](C)C[C@@H](C)CC)[C@H]2O)[C@@H](OC(C)=O)[C@H](C)Cc1ccccc1 [Zaragozic acid A] (Biolog plate: PM24),5.67,5.33,0.667,0 (active)
CN(C)CCCN1c2ccccc2Sc2ccc(Cl)cc21 [Chlorpromazine] (Biolog plate: PM23),5,0 (active),0 (active),2
N.N.O=S(=O)(O)O [Ammonium Sulfate] (Biolog plate: PM23),4.33,5.33,4,2.67
O=[Si](O)O [Sodium metasilicate] (Biolog plate: PM24),4.33,2.67,2.67,3.33
NC(N)=S [Thiourea] (Biolog plate: PM21),2,0 (active),0 (active),0 (active)
